Rows were chosen to be rich in hits. Some 6.2% of all compounds tested hit in one or more screens of this group.
S2 tox: Viability Counterscreen for Primary qHTS for Inhibitors of ATXN expression | S2 cells (HEK-293 line with an ATXN2-luciferase reporter) viability, CellTiter-Fluor protease fluorescence, 24 h | Potency, µM (top dose mostly 56.7 µM), hits mostly cytotoxic | actives 0.49% (n = 400,000); further: nearly all actives have a fitted effect of over 40% in size
ATXN2 expr inh: Primary qHTS for Inhibitors of ATXN expression; HEK-293 ATXN2-luciferase reporter, luminescence, 24 h; Potency, µM (series often up to 57 µM), without a hit: at the top dose activity change, negative = inhibition, hits mostly inhibitors; actives 0.72% (n = 360,000); further: on the % scale 0 is the no-effect control and ±100 the full control effect; nearly all actives have a fitted effect of over 55% in size
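ATXN2-luciferase reporter cells (luciferase flanked by upstream and downstream ATXN2 gene portions) were treated 24 h at 37 °C with compounds at up to 57 uM. SteadyGlo luminescence gave expression; GF-AFC fluorescence gave viability.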
KB-V1 MDR tox: qHTS assay for MDR1-selective chemotherapeutics: Primary screen using the drug-selected MDR subline cells KB-V1. KB-V1 MDR cells viability, CellTiter-Glo, 72 h. Potency, µM (doses to about 46.1 µM), actives largely listed as cytotoxic. actives 3.4% (n = 400,000); further: on the % scale 0 is the no-effect control and ±100 the full control effect; nearly all actives have a fitted effect of over 60% in size
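Luminescent ATP read-out (CellTiter-Glo, 10 min) measures survival of drug-selected KB-V1 MDR cells after 72 h, 37 degrees C compound exposure. Medium: phenol-red-free DMEM, 10% FBS. Values from fitted concentration-response curves.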
KB-3-1 cytotox: qHTS assay for MDR1-selective chemotherapeutics: Primary screen using the parental adenocarcinoma cell KB-3-1; KB-3-1 viability, CellTiter-Glo ATP luminescence, 72 h; Potency, µM (highest dose often 46.1 µM), actives largely listed as cytotoxic; actives 1.4% (n = 400,000); AID 1347075, 2019; further: on the % scale 0 is the no-effect control and ±100 the full control effect; nearly all actives have a fitted effect of over 60% in size
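Viability of parental KB-3-1 cells, measured by CellTiter-Glo luminescence, followed a 72 h incubation at 37 °C with pinned compounds in phenol-red-free DMEM containing 10% FBS.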
HT1080-NT tox: qHTS for induction of synthetic lethality in tumor cells producing 2HG: qHTS for the HT-1080-NT fibrosarcoma cell line. HT-1080-NT fibrosarcoma viability, CellTiter-Glo ATP luminescence, 48 h. Potency, µM (top dose mostly 46.1 µM), without a hit: at the top dose activity, negative = less viability, actives largely listed as cytotoxic. actives 1.6% (n = 360,000). AID 686970, 2013;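 further: NT is the 2HG producing partner of a matched IDH1 knockdown line; 0% = DMSO-treated cells and -100% = media-only wells without cells; nearly all actives have a fitted effect of over 55% in size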
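Read-out is CellTiter-Glo luminescence after 10 minutes at room temperature, following 48 hours' compound treatment of HT-1080-NT cells (750 cells/well, RPMI, 5% FBS, 37 degrees C).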
HT1080 IDH1KD tx: qHTS for induction of synthetic lethality in tumor cells producing 2HG: qHTS for the HT-1080-IDH1KD cell line. HT-1080 IDH1 knockdown viability, ATP luminescence, 48 h. Potency, µM (series often up to 46.1 µM), without a hit: top-dose activity, negative = toxicity, usual class: cytotoxic. actives 2% (n = 360,000);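 further: 0% = DMSO wells and -100% = cell-free medium wells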
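% activity derives from luminescence (CellTiter-Glo), normalised to DMSO and no-cell wells. HT-1080-IDH1KD cells, 750/well, had 48 h compound exposure at 37 °C.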
* hit, by the source's call; i = inactive; ? = inconclusive; nt = not tested or not shown; ! = not active in a repeat; [ ] = remark or other dose. The call rests on the fitted dose curve; in most records, active means well fitted curve in the direction sought with a large enough effect; inconclusive means small, poorly fitted or top-dose-only effect, or another doubt; inactive means no such curve, though single readings can be large; an effect the other way counts as inactive or inconclusive. Potency means the concentration at half of the fitted maximal effect.

SMILES	S2 tox	ATXN2 expr inh	KB-V1 MDR tox	KB-3-1 cytotox	HT1080-NT tox	HT1080 IDH1KD tx
CC1CCCCC1NC(=O)/C(C#N)=C/c1ccc2c(c1)OCCO2 (centres undefined)	i	12.4%	?	18.4µM*	-13.7%	-8.7%
NC(=S)NN=C1c2cc(OCCN3CCOCC3)ccc2-c2ccc(OCCN3CCOCC3)cc21	nt	7.94µM*	?	23.1µM*	?	?
Cc1ccc(Cc2c(-c3ccco3)nc3c(C)cc(Br)cn23)cc1	?	10.0%	?	?	25.9µM*	14.6µM*
Cc1sc2ncnc(N3CCC(C(=O)N4CC(C)SC4=Nc4ccc(Cl)cc4)CC3)c2c1C (centres undefined)	i	nt	i	i	0.9%	0.0%
O=C(Nc1nnc(-c2cccs2)o1)c1cccc(C(F)(F)F)c1	?	15.8µM*	i	i	?	?
COc1cccc(NC(=O)c2ccccc2OCC(=O)Nc2ccc(Br)cc2)c1	nt	nt	i	i	nt	nt
CN1CCN(S(=O)(=O)c2cccc(C(=O)NC3CCCC3)c2)CC1	i	8.5%	i	i	-2.4%	16.3%
COc1ccc(N2CCN(Cc3cccn3-c3nnc(N4CCN(C5CCCCC5)CC4)s3)CC2)cc1	i	13.9%	i	i	nt	nt
CCN(CC(=O)NCc1ccc(Cl)cc1)C(=O)CSCC(=O)Nc1ccc(OC)cc1	?	-1.5%	i	i	0.0%	-0.3%
c1ccc(OCCNc2nc(NCC3CC3)nc3ccsc23)cc1	?	-33.8%	?	i	20.6µM*	?
O=c1c2c(nc3c(-c4cccc(Br)c4)c[nH]n13)CCCC2	i	?	i	i	-10.2%	-13.1%
COc1ccccc1N1CCN(C(=O)C2CCCN(S(=O)(=O)c3ccc4c(c3)CCCN4C(C)=O)C2)CC1 (centres undefined)	?	17.8µM*!	i	?	-10.6%	-5.8%
CC1(C(=O)NS(=O)(=O)C2CC2)CCN(C(=O)c2cccc(OC(F)(F)F)c2)C1 (centres undefined)	i	-5.1%	i	i	21.4%	13.2%
Cc1ccc(S(=O)(=O)n2cc(C=O)c3ccccc32)cc1	i	?	i	i	16.4µM*	23.1µM*
Cc1ccc(OCC(=O)N(C)CC(=O)Nc2ccc(F)cc2)c([N+](=O)[O-])n1	i	1.3%	i	i	6.0%	2.2%
S=c1nc[nH]c2nc[nH]c12	?	?	1.16µM*	0.82µM*	2.31µM*	1.84µM*
O=c1c(-c2ccc(O)cc2)coc2cc(OC3O[C@H](CO)[C@H](O)[C@H](O)[C@H]3O)cc(O)c12 (some centres undefined)	nt	289.8%	nt	nt	nt	nt
Cc1c(C(=O)N2CCN(Cc3ccccc3)CC2)sc2ncnc(N3CCOCC3)c12	i	-3.0%	18.4µM*	i	0.3%	-0.7%
COc1cc(NC(=O)c2cnc(N)s2)cc(C(=O)Nc2cccc(C(F)(F)F)c2)c1	35.5µM*!	-5.1%	i	i	0.4%	-2.9%
COc1ccc(C2NCCc3c2[nH]c2ccccc32)cc1CSc1nc2ccccc2s1 (centres undefined)	i	-34.3%	23.1µM*	?	23.1µM*	23.1µM*
COC(=O)c1ccc(Oc2cc(C)nc(-n3nc(C)cc3C)n2)cc1	i	-33.2%	1.84µM*	1.3µM*	1.26µM*	1.12µM*
Cc1cc(O)c(C)c(O)c1/C=N/NC(=O)c1cccnc1	i	11.2µM*	i	?	?	?
CCOC(=O)c1sc(NC(=O)CSc2nc(C)cc(-c3ccccc3)n2)c(C#N)c1C	i	9.6%	i	i	18.5%	-7.0%
N#C/C(=C(/O)CCl)c1nc2c(s1)CCc1ccccc1-2	i	-49.1%	14.6µM*	4.11µM*	?	?
OC(c1ccc2c(c1)CN(Cc1ccc3nsnc3c1)CCO2)C1CCCCC1 (centres undefined)	i	nt	nt	nt	nt	nt
SMILES	S2 tox	ATXN2 expr inh	KB-V1 MDR tox	KB-3-1 cytotox	HT1080-NT tox	HT1080 IDH1KD tx
CCN(CC)C(=O)[C@H]1C[C@H](CC(=O)NCC23CC4CC(CC(C4)C2)C3)C(=O)N2CCc3c([nH]c4cc(-c5ccco5)ccc34)[C@]12C	i	5.3%	i	i	8.5%	15.3%
COC(=O)c1cc(CNC(=O)c2ccncc2)cc(NC(=O)c2ccccc2Cl)c1	i	nt	nt	nt	nt	nt
O=C(Cc1ccc(Cl)cc1)Nc1ccccc1C(=O)N1CCCC1	i	-17.4%	i	i	-3.7%	-0.4%
N=c1sccn1CC(=O)N1N=C(c2ccc(Cl)cc2)CC1c1ccco1 (centres undefined)	i	-30.7%	?	i	32.6µM*	?
CCc1c(C)nc2ncnn2c1NCCc1ccc(OC)cc1	i	-35.9%	?	5.62µM*	6.31µM*	3.55µM*
COc1ccccc1C(=O)COC(=O)c1ccccc1OCC(=O)Nc1ccc(SC(F)F)cc1	i	-15.9%	i	i	0.0%	-14.9%
CCc1ccc(NC(=O)C2CCCN(S(=O)(=O)c3cccc4nonc34)C2)cc1 (centres undefined)	i	7.2%	i	i	nt	nt
O=C1CN(C(=O)Cc2ccc(F)cc2)C(c2ccccc2)c2cc(Br)ccc2N1 (centres undefined)	i	11.0%	i	i	nt	nt
O=C(OCc1cn([C@@H]2CN(C(=O)c3cccs3)[C@@H](c3ccc(Cl)cc3)C[C@H]2O)nn1)c1ccccc1	?	-12.7%	i	i	-3.0%	-9.7%
Cn1cc(C(=O)c2ccc(Cl)cc2Cl)cc1C(=O)N/N=C(\N)COc1ccc(Cl)cc1Cl	?	?	?	18.4µM*	?	?
O=P(CCCCCCCCCP(=O)(c1ccccc1)c1ccccc1)(c1ccccc1)c1ccccc1	22.4µM*	25.1µM*	14.6µM*	?	18.4µM*	23.1µM*
COc1ccc(N=C2SCC(c3ccc([N+](=O)[O-])cc3)=NN2CCO)cc1	i	-28.6%	?	i	?	?
CN(C)c1c(Cl)cc(/C=C2\C=Cc3ccccc32)cc1Cl	nt	nt	i	i	nt	nt
COc1cc(OC)c2c(-c3cccc(-c4ccc(O)cc4)c3)cc(=O)oc2c1	i	?	?	16.4µM*	?	?
COc1ccc(-n2cnc3sc4c(c3c2=O)CCCC4)cc1	i	4.0%	16.4µM*	i	0.6%	-17.5%
O=[N+]([O-])c1ccc(Nc2ccccc2)c2nonc12	nt	nt	i	i	-4.0%	-9.2%
CN(C(=S)Oc1ccc(C(=O)Nc2ccccc2)cc1)c1ccccc1	i	-6.2%	2.91µM*	?	-17.6%	-23.6%
COc1cccc(C(c2c(NC(=O)c3ccccc3)sc(C)c2C)N2CCN(C)CC2)c1 (centres undefined)	?	-19.4%	20.6µM*	?	-4.7%	2.7%
COc1ccc(/C(=N/Nc2ncnc3ccccc23)C(=O)O)cc1	i	-9.0%	i	i	23.1µM*	23.1µM*
Cc1ccc(N=Nc2ccc(O)c(/C=N\NC(=O)c3ccc(N)cc3)c2)cc1C	?	?	i	i	3.98µM*	1.58µM*

Bioassay records deposited in PubChem by National Center for Advancing Translational Sciences (NCATS).
